Hits are enriched below; roughly 3.2% of the tested compounds scored in any of these assays.
TRb-SRC2 inh: disrupts binding of human TR beta to SRC2. Potency, µM (titrated, usually from 106 µM), hits mostly inhibitors. P10828. AID 1469. actives 0.065% (n = 280,000). TRbeta-SRC2 peptide binding, fluorescence polarization; receptor liganded with 1 µM T3; also: nearly all actives have a fitted effect of over 50% in size
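Compounds were added to 0.6 uM TRb ligand-binding domain and 20 nM Texas Red-labeled SRC2 peptide in Tris buffer containing 1 uM T3, incubated 5 hr at ambient temperature, then read by fluorescence polarization.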
Tau fluor counter: counter-screen for tau fibril formation inhibitors | tau K18 P301L Alexa594 fluorescence, heparin fibrillization | Potency, µM (highest dose often 57.7 µM) | actives 0.93% (n = 280,000); also: nearly all actives have a fitted effect of over 55% in size
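Human K18 P301L tau (15 uM unlabeled plus 0.24 uM Alexa 594-labeled, final) in 100 mM sodium acetate pH 7 was mixed with compound and 20 uM heparin and incubated 6 hr at 37 C.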
RGS12 GoLoco inh: RGS12 GoLoco-Gai1 interaction inhibition; Potency, µM (doses to about 61.6 µM), hits mostly inhibitors; Gai1:RGS12 GoLoco peptide FP, rhodamine, 10 min; actives 0.44% (n = 230,000); AID 880; active = well fitted inhibition curve with a large enough effect, not every such curve was filed as active; inactive = no such curve, though single readings can be large or run the other way; also: nearly all actives have a fitted effect of over 30% in size
Target sequence (P63096 whole entry, looked up): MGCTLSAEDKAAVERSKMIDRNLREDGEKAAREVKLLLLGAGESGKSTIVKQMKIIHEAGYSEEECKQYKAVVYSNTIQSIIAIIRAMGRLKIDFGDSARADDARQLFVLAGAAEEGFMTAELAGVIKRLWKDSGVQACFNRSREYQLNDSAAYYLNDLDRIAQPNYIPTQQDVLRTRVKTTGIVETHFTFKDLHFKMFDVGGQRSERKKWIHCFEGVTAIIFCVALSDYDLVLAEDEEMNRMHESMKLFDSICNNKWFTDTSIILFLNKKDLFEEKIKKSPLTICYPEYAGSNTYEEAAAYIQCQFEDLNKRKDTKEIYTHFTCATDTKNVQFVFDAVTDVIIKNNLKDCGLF
TR SRC2 fluor cs: Texas Red fluorescence interference in TRb-SRC2 counter-screen; TRb/SRC2 Texas Red total fluorescence interference; Potency, µM (highest dose often 106 µM); actives 0.29% (n = 280,000); active = well fitted curve in either direction with a large enough effect; inconclusive = small, poorly fitted or top-dose-only effect
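Human TRb ligand-binding domain at 0.6 uM with 20 nM Texas Red SRC2 peptide in Tris buffer containing 1 uM T3 and 5% DMSO, incubated with compound 5 h at ambient temperature. Total fluorescence (555/632 nm) calculated as parallel + 2 × perpendicular.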
Tau ThT inhib: blocks human tau fibril formation measured by thioflavin T; Potency, µM (series often up to 57.4 µM), usual class: inhibitors; recombinant tau K18 P301L (four-repeat tau fragment), heparin-induced fibrillization, ThT fluorescence; P10636; actives 2.1% (n = 270,000); also: nearly all actives have a fitted effect of over 55% in size
Target sequence (P10636 561-689 P618L limits assumed): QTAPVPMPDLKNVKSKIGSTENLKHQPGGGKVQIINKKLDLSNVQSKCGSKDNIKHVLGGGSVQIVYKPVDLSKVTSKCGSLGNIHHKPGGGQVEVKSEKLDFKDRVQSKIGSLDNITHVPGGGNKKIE
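K18 P301L tau (15 uM + 0.24 uM Alexa 594-tagged), heparin 20 uM, NaOAc pH 7, 6 h 37 C; ThT 30 uM, 1 h RT, ex 450/em 510 nm.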
Tau FP inhib: blocks human tau fibril formation measured by polarization | P10636 | K18 P301L tau heparin fibrillization, Alexa594 FP, 6 h | Potency, µM (highest dose often 57.7 µM), hits mostly inhibitors | actives 0.39% (n = 280,000); also: nearly all actives have a fitted effect of over 55% in size
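Quantitative HTS format: compounds meet 15 uM recombinant K18 P301L tau and Alexa 594-tau tracer in 100 mM sodium acetate pH 7; 20 uM heparin triggers fibrillization at 37 C over 6 hr; FP gives the signal.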
A number is an active result; - = inactive; ? = inconclusive; . = not tested or not shown; [ ] = remark or other dose. Unless noted, calls follow the shape of the dose curve; as a rule, active = well fitted curve in the direction sought with a large enough effect; inconclusive = small, poorly fitted or top-dose-only effect, or another doubt; inactive = no such curve, though single readings can be large; an effect the other way counts as inactive or inconclusive.

SMILES | TRb-SRC2 inh | Tau fluor counter | RGS12 GoLoco inh | TR SRC2 fluor cs | Tau ThT inhib | Tau FP inhib
O=C(Nc1nc2ccc(F)cc2s1)c1nc(S(=O)(=O)Cc2ccccc2F)ncc1Cl | - | - | . | - | 10µM | -
CC(C)(C)OC(=O)N1CCC[C@H]1C(O)(c1ccccc1)c1ccccc1 | - | - | - | - | - | -
CCCCCCCC/C=C\CCCCCCCC(=O)N[C@H](CO)Cc1ccc(O)cc1 | - | . | . | - | . | .
Cc1ccc(NC(=O)CN2C(=O)N/C(=C/c3ccc(C)o3)C2=O)cc1 | - | - | - | - | ? | ?
COc1cc(/C=N/NC(=O)c2ccc(-c3ccccc3)cc2)cc(OC)c1OC | - | ? | - | - | ? | -
CCCCCCC#CC1C=CC(Oc2ccc(C=O)cc2)C(CO)O1 (stereo unspecified) | -[11.2 µM] | -[11.6 µM] | . | -[11.2 µM] | -[11.5 µM] | -[11.6 µM]
O=S(=O)(Nc1nc2ccccc2nc1Nc1ccc2c(c1)OCCO2)c1cccs1 | - | ? | - | - | 13µM | -
Cc1ccc(C(=O)CSC2=NC(N)=C(C#N)C3(CCCCC3)C2C(N)=O)cc1 (stereo unspecified) | - | - | - | - | 25µM | ?
O=[N+]([O-])c1ccc(/C=C/C2=NN(c3ccccc3)C(c3ccco3)C2)o1 (stereo unspecified) | ? | ? | - | - | 7.9µM | -
COCCNC(=O)c1cc(-c2cccs2)on1 | - | - | - | - | - | -
COC(=O)c1cnc(N2CCN(c3ccccc3F)CC2)c2ccccc12 | - | - | . | - | ? | -
CC1=CC(C)C2COC(c3ccc[n+](C)c3)C1C2C (stereo unspecified) | - | - | 28µM | - | - | -
C[C@H](NC(=O)c1[nH]cnc1C(=O)Nc1ccc(Cl)cc1)C(=O)OC(C)(C)C | - | ? | - | - | - | 25µM
OCCN(CCO)c1ccc(C(c2ccc(Cl)cc2)c2ccc(N(CCO)CCO)cc2Cl)c(Cl)c1 | - | - | - | - | - | -
CSc1ncc(C(=O)Nc2cccc(C)c2C)c(-c2ccccc2)n1 | - | - | . | - | ? | -
O=C(COc1ccccc1C(=O)N/N=C\c1ccc(O)c(O)c1)N/N=C/c1ccc(O)c(O)c1 | - | ? | - | - | 13µM | -
COc1ccc2[nH]c3c(C)c4ccncc4c(C)c3c2c1 | - | ? | - | - | 3.55µM | -
CC(=O)c1cccc(Nc2nc(-c3ccccc3Cl)nc3ccccc23)c1 | - | ? | . | - | - | ?
CN[C@@H]1[C@H](O[C@@H]2O[C@H](C)[C@@](O)(CO)[C@H]2O[C@H]2[C@H](O)[C@H](O)[C@H](N=C(N)N)[C@@H](O)[C@@H]2N=C(N)N)O[C@@H](CO)[C@H](O)[C@H]1O | - | - | - | - | ? | -
N#C/C(=C(/O)c1ccc(-c2cccc([N+](=O)[O-])c2)o1)c1nc2ccccc2s1 | - | ? | - | - | 6.3µM | -
Cc1ccc(NCC(=O)N/N=C/c2cccc(Oc3ccccc3)c2)cc1 | - | 10µM[quencher] | - | - | ? | -
N#C/C(=N\Nc1ccc(S(=O)(=O)N2CCCCC2)cc1)C(N)=S | - | - | - | - | 13µM | -
C/C(=N\Nc1ccc(S(N)(=O)=O)cc1[N+](=O)[O-])c1ccco1 | - | ? | - | - | 5.01µM | -
C[C@H]1Cc2c(COc3ccccc3)nc3c(c2CO1)CN(S(=O)(=O)c1ccc(C#N)cc1)CC3 | -[11.2 µM] | -[11.6 µM] | -[14.2 µM] | -[11.2 µM] | -[11.5 µM] | -[11.6 µM]
C=C[C@@H](C1=CC(=O)C(OC)=C(OC)C1=O)c1ccccc1 | - | ? | - | - | 28µM | ?
SMILES | TRb-SRC2 inh | Tau fluor counter | RGS12 GoLoco inh | TR SRC2 fluor cs | Tau ThT inhib | Tau FP inhib
CC(C)ON(C(C(=O)NO)C(C)C)S(=O)(=O)c1ccc(-c2ccccc2)cc1 (stereo unspecified) | - | . | . | - | . | .
COC(=O)C1=C(C(=O)OC)SC(=C2C(=S)C(C)(C)N(C(=O)C(C)C)c3ccccc32)S1 | - | ? | - | - | 1µM | ?
C/C(=N\Nc1ccc(S(N)(=O)=O)cc1[N+](=O)[O-])c1ccccc1O | - | - | - | - | ? | -
Cc1cc(C)c(NC(=O)Nc2sc3nc4n(c(=O)c3c2C)CCC(C)CC4)c(C)c1 (stereo unspecified) | - | ? | . | ? | - | ?
CC(=O)C1=C(C)NC2=C(C(=O)c3ccccc32)C1c1ccccc1 (stereo unspecified) | - | ? | - | - | 18µM | -
Cc1cc(C)nc(SCCc2cccc[n+]2C)n1 | . | . | -[14.2 µM] | . | . | .
CCCCC/C=C\C\C=C/C=C/C=C/[C@@H](SC[C@H](N)C(=O)O)[C@@H](O)CCCC(=O)O | - | - | - | - | - | -
C=CCOC(/C=C/c1ccccc1)C[Si](C)(C)C (stereo unspecified) | - | . | . | - | . | .
COc1ccc2[nH]cc(CC(N)C(=O)O)c2c1 (stereo unspecified) | - | - | - | - | ? | -
C/C(CCN1CCCc2nc(C)c(C)cc21)=N\O[C@@H](C)c1cn([C@H](CO)Cc2ccccc2)nn1 | -[11.2 µM] | -[11.6 µM] | . | -[11.2 µM] | -[11.5 µM] | -[11.6 µM]
C=CC(C1=CC(=O)C(OC)=CC1=O)c1ccc(O)cc1 (stereo unspecified) | - | ? | - | - | 32µM | ?
CCOC(=O)C1=C(O)c2ccccc2C(=O)/C1=C\c1ccc(C)cc1 | - | - | - | - | 14µM | ?
Cc1cccc(-c2nc(Nc3ccc(N4CCOCC4)cc3)c3ccccc3n2)c1 | - | 11µM[quencher] | - | - | ? | ?
Cc1cc2cc(C(c3nnnn3CC3CCCO3)N3CCCc4ccccc43)c(=O)[nH]c2cc1C (stereo unspecified) | - | - | - | - | - | -
CN(C)c1ccc(/C=C/c2cc[n+](C)cc2)cc1 | ? | 14µM[fluorescent] | - | 45µM[fluorescent] | 4µM | ?
COc1cc(C)cc(OC)c1/C=C\C(=O)O | . | . | -[14.2 µM] | . | . | .
C=CCN1C(=O)N/C(=C/c2ccc(C)o2)C1=O | - | - | - | - | 25µM | ?
CCOC(=O)c1ccc(N2N=C(C)/C(=C/C=C/c3ccco3)C2=O)cc1 | - | ? | - | - | 3.2µM | ?
O=c1n(Cc2cc3c(cc2Cl)OCO3)c(=O)n2n1CC[C@H]1/C(=N\OC[C@@H](O)COCc3ccco3)[C@H]3O[C@@H]3[C@@H](O)[C@@H]12 | -[11.2 µM] | -[11.6 µM] | . | -[11.2 µM] | -[11.5 µM] | -[11.6 µM]
O=C(c1ccco1)[C@@H]1[C@@H]2C(=O)N(c3ccc(Br)cc3)C(=O)[C@@H]2C2c3ccccc3C=CN21 (stereo partly specified) | - | - | - | - | 20µM | -
CCc1ccc(NC(=O)N2CC=C(c3c[nH]c4ccccc34)CC2)cc1 | - | 13µM[quencher] | . | - | 7.1µM | -
CCOc1ccc2[nH]c(=O)c(C(c3nnnn3Cc3ccco3)N3CCN(C)CC3)cc2c1 (stereo unspecified) | ? | - | - | - | 14.1µM | ?
CCCCCCCCCCCCCCCCN(C)C | - | . | . | - | . | .
